Compound activity as filed in PubChem.
These entries were drawn from the full list.
aSyn 5UTR act: Activators working through SNCA 5'UTR binding (MLPCN); activity score, % (tested at 7.5 µM), hits read low; alpha-synuclein 5'UTR reporter, activators screen; AID 1814; hit rate 7.1% among 300,000; in the data active = activity score below about -60%
Large screens that a line does not name were inactive.

CSc1nc2ccc(NC(=O)CSc3nnc(N)s3)cc2s1	aSyn 5UTR act -119
CC(C)Cc1cc(C(=O)NCc2cccs2)no1	aSyn 5UTR act -164.4
O=C1CN(c2nc(-c3cccnc3)nc3scc(-c4ccccc4)c23)CCN1	aSyn 5UTR act -90
CC(=O)Nc1ncc(N=Nc2cccc(C(F)(F)F)c2)s1	aSyn 5UTR act -78.5
COc1cc2nc(Nc3ccc(F)cc3)nc(N)c2cc1OC	aSyn 5UTR act -130.6
C#CC(=O)N(c1cccc(OC)c1)C(C(=O)NC1CCCC1)c1cccs1 (stereo not given)	none
NNc1nc2c(-c3ccc(Cl)cc3)nnn2c2ccccc12	aSyn 5UTR act -92
CCN1C(=O)C(=Cc2cccc(OC)c2Oc2ccc([N+](=O)[O-])cc2[N+](=O)[O-])SC1=S	none
CN1CCN(c2ccc([N+](=O)[O-])cc2C(=O)c2ccc(Br)cc2)CC1	none
Cn1c(SCC(=O)c2ccccc2)ncc(C(=O)Nc2ccccc2)c1=O	aSyn 5UTR act -67.3
O=C(COc1ccc(F)cc1)c1c(O)cc(O)cc1O	aSyn 5UTR act -79
O=c1c(Br)c(N2CCOCC2)cnn1-c1ccccc1	aSyn 5UTR act -144
FC(F)(F)c1ccc(NC(=S)NC2CCCCC2)cc1	aSyn 5UTR act -78
O=C(/C=C/c1cc(Br)ccc1F)Nc1cccnc1	aSyn 5UTR act -117.8
CC1CC(C)CN(C(=O)/C=C/c2ccc([N+](=O)[O-])s2)C1 (stereo not given)	aSyn 5UTR act -96.7
O=C(Nc1ccccc1)N(O)c1ccc(Cl)cc1	aSyn 5UTR act -122
COc1ccc(/C(C)=N/NC(=O)c2nc(C)cc(C)n2)cc1	aSyn 5UTR act -114
COc1ccc(-c2cc3ccccc3oc2=O)cc1NC(=O)c1ccc(Br)o1	aSyn 5UTR act -94
COc1cc(OC)cc(C(=O)O/N=C(\N)c2ccccn2)c1	aSyn 5UTR act -129.6
N/C(=N\c1nc2ccccc2o1)NC(=O)c1ccccc1	aSyn 5UTR act -194.2
COc1ccc(N/C(C)=C/C(=O)c2ccccc2)cc1	aSyn 5UTR act -151
Cc1cccc2sc(N(CCCN(C)C)C(=O)c3ccc4ncsc4c3)nc12	aSyn 5UTR act -92
CCN(CC)C(=O)c1sc2nc(-c3ccc(OC)cc3)cn2c1C	aSyn 5UTR act -150.5
O=C(NC1CCCC1)c1ccc(CSCc2ccccc2F)o1	aSyn 5UTR act -63
Cc1ccc(-c2cc3nn(-c4ccccc4)c(N)c3c(=O)o2)cc1	aSyn 5UTR act -96.4
O=C(OCc1nnc(-c2ccc(Cl)cc2)o1)C12CC3CC(CC(O)(C3)C1)C2	aSyn 5UTR act -204.6
COc1ccc(-c2csc(N(C)C(=O)c3ccco3)n2)cc1	aSyn 5UTR act -181.8
CCn1nnc(NC(=O)c2ccc(-c3ccccc3[N+](=O)[O-])o2)n1	aSyn 5UTR act -89.5
COc1ccc(CC2(CO)COc3ccccc3C2=O)cc1 (stereo not given)	aSyn 5UTR act -64.0
O=c1c(-c2ccccc2)n[nH]c2ccccc12	aSyn 5UTR act -87
O=C(Nc1ccc(OC(F)(F)F)cc1)Nc1cccnc1	aSyn 5UTR act -110
COc1ccccc1NC(=O)c1cc2ccc(O)cc2o/c1=N\O	aSyn 5UTR act -97
C=CCNC(=O)C1CCN(c2nc(C)cc(-c3ccccc3)n2)CC1	aSyn 5UTR act -97
CN(C)c1ccc(/C=C/c2nc3ccccc3c(=O)[nH]2)cc1	none
c1ccc(COc2ccc(OCCn3cncn3)cc2)cc1	aSyn 5UTR act -110.0
O=C(Cc1cc2ccccc2o1)NCc1ccc(F)cc1	aSyn 5UTR act -78.7
CC(C)(C)c1ccc(OCCn2ccccc2=O)cc1	aSyn 5UTR act -154
CCCCCCCCCCOC(=O)Cn1c(COc2cccc(C)c2)[n+](C)c2ccccc21	none
COc1cc(OC)c(NC2=CC(=O)C(=O)c3ccccc32)cc1Cl	none
CCOC(=O)c1cccc(NC(=O)c2ccc(NC(=O)c3ccco3)cc2)c1	aSyn 5UTR act -67
c1ccc2cc(Sc3ncnc4c3oc3ccccc34)ccc2c1	aSyn 5UTR act -70.6
CCn1c2ccccc2c2cc(NC(=O)CN(C)CC(=O)Nc3ccc(N4CCOCC4)cc3)ccc21	aSyn 5UTR act -143
Clc1ccc(C2=NNC(=NCC3CCCO3)SC2)cc1 (stereo not given)	aSyn 5UTR act -73
CC(=O)Nc1ccc(/C=N/N2CCCCC2)cc1	aSyn 5UTR act -96
O=C1c2cccc3cc([N+](=O)[O-])cc(c23)C(=O)N1CCN1CCCC1	none
COC(=O)c1ccc(N=NNc2ccc(C(=O)OC)cc2)cc1	aSyn 5UTR act -86
CC/C(=N\Nc1ccccc1[N+](=O)[O-])c1ccc(O)cc1	aSyn 5UTR act -90
COC(=O)c1ccc(N=Cc2c(C(F)(F)F)[nH]n(C)c2=O)cc1	aSyn 5UTR act -64.8
COc1ccc(C(=O)/C=C(\C)Nc2ccc3c(c2)OCO3)cc1	aSyn 5UTR act -170
Cc1ccc(C(=O)Nc2ncc([N+](=O)[O-])s2)cc1	none
O=C(Nc1ccccc1F)Nc1ccccc1Br	aSyn 5UTR act -106.1
COc1ccc(N=c2scc(-c3ccc(OC)cc3)n2CCO)cc1	aSyn 5UTR act -66
Cc1ccc(C(=O)Nc2nnn(C)n2)cc1	aSyn 5UTR act -76
COc1cc(CNc2ccc3c(c2)CCC3)cc(OC)c1O	aSyn 5UTR act -226
CCc1nc(C)c(C(=O)N2CCCC(C(=O)Nc3cccc(-c4cccc(C)c4)c3)C2)o1 (stereo not given)	aSyn 5UTR act -77
Cc1cc(N2CCN(C)CC2)nc2ccc(NC(=O)c3ccccc3F)cc12	aSyn 5UTR act -123.0
CNc1cc(CSc2ccc(Cl)cc2)nc(C)n1	aSyn 5UTR act -118
O=C(Nc1ccc(N2CCCC2)cc1)c1ccc2ccccc2c1	aSyn 5UTR act -143.1
O=[N+]([O-])c1nn(-c2ccc3c(c2)OCCO3)n(O)c1=NCc1ccc(F)cc1Cl	aSyn 5UTR act -139.6
CC(C)Cc1cc(C(=O)Nc2ccc(Br)cc2)no1	aSyn 5UTR act -137.1
COCC(=O)Nc1ccc(OCc2ccccc2)cc1	aSyn 5UTR act -79
COCCCNC(=O)/C=C/c1ccc(Cl)cc1Cl	aSyn 5UTR act -85
CCc1cc2cc(C(=O)Nc3ccccc3F)sc2s1	aSyn 5UTR act -134
CC(C)(C)c1ccc(Oc2ccc(NC(=O)c3ccccc3C(=O)O)cn2)cc1	none
COC(=O)/C(=C1/Oc2ccc(C)cc2S1)C(F)(F)F	aSyn 5UTR act -152.3
CCOc1ccc(Nc2nc3cc(S(=O)(=O)N(CC)CC)ccc3o2)cc1	none
O=C(c1ccc(Cl)s1)N1CCc2ccccc21	aSyn 5UTR act -195
Fc1ccc(N/N=C/c2ccc(N3CCOCC3)cc2)c(F)c1	aSyn 5UTR act -207
O=C1c2ccccc2C(=O)C1c1nccc2ccccc12	none
Cc1ccsc1/C=N/NC(=O)c1c[nH]c2ccccc12	aSyn 5UTR act -122
O=C(NC1CCCC1)c1cc(-c2cccc(Cl)c2)on1	aSyn 5UTR act -185.8
COc1c(O)cc2c(c1O)C(=O)CC(c1ccccc1)O2 (stereo not given)	aSyn 5UTR act -102.3
CCOC(=O)CN1C(=O)S/C(=C/c2cc(C)n(C)c2C)C1=O	aSyn 5UTR act -177
O=C(Nc1ccccc1C(F)(F)F)c1cc(-c2ccccc2O)on1	aSyn 5UTR act -141
CC1CCC(NC(=O)Cn2c(=O)[nH]c3ccsc3c2=O)CC1 (stereo not given)	aSyn 5UTR act -130
COCCn1c(C)cc(C(=O)COC(=O)c2ccc(Br)o2)c1C	aSyn 5UTR act -99.9
c1ccc(-c2csc(Nc3cccnc3)n2)cc1	aSyn 5UTR act -164.5
COC(=O)c1cnc(SCc2ccc(Cl)cc2)n1C	aSyn 5UTR act -70.1
COc1ccc(-c2nc3ccc(C)cn3c2NCc2ccc3c(c2)OCO3)cc1	aSyn 5UTR act -119.2
C/C(=N\NC(=O)c1c(Cl)cnn1C)c1cccc(NC(=O)c2ccc(C)cc2)c1	aSyn 5UTR act -72
COc1ccc(NC(=O)CCC(=O)N/N=C/c2ccc([N+](=O)[O-])s2)cc1	aSyn 5UTR act -79
